Source: PubChem BioAssay
D3 ag: D3 dopamine receptor (human) agonism; P35462; D3R DiscoveRx beta-arrestin cells, luminescence, 90 min; max activation, %; 410,000 compounds, 0.58% hits; AID 652048; in the data active means max activation above about 30%
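Agonist-mode cell screen: cells plated at 1500/well and incubated overnight at 37 °C, then exposed to library compounds for 90 min at 37 °C. Detection reagent was added for 30–60 min at room temperature, and luminescence was read.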
B2AR arrestin: agonists driving beta-arrestin recruitment to human beta2-adrenergic receptor | P07550 | beta-arrestin recruitment to beta2AR, cell-based reporter | Potency, µM (doses to about 46.1 µM), usual class: activators | 330,000 compounds, 0.02% hits | AID 492947; active means well fitted activation curve with a large enough effect; inconclusive means small, poorly fitted or top-dose-only effect; further: nearly all actives have a fitted effect of over 65% in size
D3 antag: antagonists of human D3 dopamine receptor. 360,000 compounds, 2.5% hits. D3R cells, DiscoveRx beta-arrestin luminescence, antagonist mode; hits give low values. P35462. max response, negative = inhibition, %; in the data active means max response below about -50%; inconclusive means no clear call, values can overlap the other calls
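Cells plated overnight at 1500 cells/well, then exposed to library compounds with dopamine controls for 90 minutes at 37 degrees C. DiscoveRx reagent added for 30–60 minutes at room temperature; luminescence read, quantitative HTS format.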
TSHR antagonist: antagonists of human thyroid stimulating hormone receptor | P16473 | TSHR-expressing cells, TSH-stimulated cAMP HTRF, 2 h; hits give low values | activity change, negative = inhibition, % at 11.5 µM | 330,000 compounds, 0.2% hits | AID 504810;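 active means activity change below a set negative limit, meaning inhibition stronger than a set level, cut at about -70% in these data; inconclusive means activity change between two set negative limits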
Target sequence (P16473 whole entry, looked up): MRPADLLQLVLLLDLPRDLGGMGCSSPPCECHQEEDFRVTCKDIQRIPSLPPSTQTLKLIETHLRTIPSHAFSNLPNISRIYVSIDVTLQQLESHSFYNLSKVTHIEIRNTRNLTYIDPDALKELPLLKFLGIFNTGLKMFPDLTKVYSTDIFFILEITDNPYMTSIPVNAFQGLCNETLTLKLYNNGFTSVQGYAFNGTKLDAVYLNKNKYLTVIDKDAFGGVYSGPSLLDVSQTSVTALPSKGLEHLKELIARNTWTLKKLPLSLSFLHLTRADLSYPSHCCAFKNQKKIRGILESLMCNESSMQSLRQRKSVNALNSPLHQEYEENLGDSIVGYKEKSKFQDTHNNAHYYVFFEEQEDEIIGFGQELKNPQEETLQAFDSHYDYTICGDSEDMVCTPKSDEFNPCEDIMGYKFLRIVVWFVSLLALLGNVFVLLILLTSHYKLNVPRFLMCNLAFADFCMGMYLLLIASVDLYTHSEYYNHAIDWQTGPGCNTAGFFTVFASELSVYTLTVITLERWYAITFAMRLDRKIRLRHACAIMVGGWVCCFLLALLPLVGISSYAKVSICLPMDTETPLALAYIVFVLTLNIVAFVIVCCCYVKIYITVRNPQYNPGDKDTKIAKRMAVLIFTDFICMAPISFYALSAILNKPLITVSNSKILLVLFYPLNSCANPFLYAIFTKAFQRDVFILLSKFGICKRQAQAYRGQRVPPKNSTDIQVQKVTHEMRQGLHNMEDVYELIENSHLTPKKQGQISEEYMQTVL
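TSHR-expressing cells, 200/well, pre-treated with compound, then stimulated with EC80 TSH (4nM final) for 2 hours at 37 deg C. cAMP measured by competitive HTRF: anti-cAMP cryptate antibody in lysis buffer plus cAMP-d2, read after 30 minutes at room temperature.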
Numbers stand for hits. The list is not random: actives were taken first. Their share in the collection is about 2.9%.

How did COC(=O)c1cc2c(C)c(C)c3ccccn3c-2c1C(=O)OC do in these assays?
D3 ag: inactive; B2AR arrestin: inactive; D3 antag: -52; TSHR antagonist: inactive

Results for FC(F)(F)c1cccc(N2CCN(Cc3ccoc3)CC2)c1 ?
D3 ag: inactive; B2AR arrestin: inactive; D3 antag: -96; TSHR antagonist: inactive

What do the screens show for `NCCOc1ccccc1Cc1ccccc1`?
D3 ag: inactive; B2AR arrestin: inactive; D3 antag: -64.0; TSHR antagonist: inactive

What do the screens show for `CCS(=O)(=O)c1ncc(Cl)c(C(=O)N2CCN(c3ccc(OC)cc3)CC2)n1`?
D3 ag: inactive

Results for CCOc1ccc(CNC(=O)CSc2c3c(nc4cc(Cl)ccc24)CCCC3)cc1 ?
D3 ag: inactive

How did COc1cc(C(=O)Nc2nonc2-c2ccc(Cl)cc2)cc(OC)c1OC do in these assays?
D3 ag: inactive

What do the screens show for `COc1ccccc1N1CCN(CCN(C(=O)C2CCCCC2)c2ccccn2)CC1`?
D3 ag: inactive; B2AR arrestin: inactive; D3 antag: -84.6; TSHR antagonist: inactive

How did Cc1cccc(N2CCN(C(=O)C3CCN(S(=O)(=O)c4cn(C)cn4)CC3)CC2)c1C do in these assays?
D3 ag: inactive

How did CCc1ccc(Oc2c(C(F)(F)F)oc3c(CN4CCC(C)CC4)c(O)ccc3c2=O)cc1 do in these assays?
D3 ag: inactive

How did CCS(=O)(=O)c1ncc(Cl)c(C(=O)Nc2ccccc2)n1 do in these assays?
D3 ag: inactive

Results for CC1(C)CC(=O)C2=C(C1)N=C1SCCC(=O)N1C2c1ccccc1 (centres undefined) ?
D3 ag: inactive; B2AR arrestin: inactive; D3 antag: -53.2; TSHR antagonist: inactive

How did COc1cc(C(=O)OCc2cc(=O)n3nc(C4CCCCC4)sc3n2)cc(OC)c1OC do in these assays?
D3 ag: inactive

Results for O=C(c1ccco1)N1CCCC(N2CCN(c3cccc(C(F)(F)F)c3)CC2)C1 (centres undefined) ?
D3 ag: inactive; B2AR arrestin: inactive; D3 antag: -65.5; TSHR antagonist: inactive

Results for CCCOc1ccc(C(=O)NNC(=S)NC(=O)c2cc(-c3ccccc3)nc3ccccc23)cc1 ?
D3 ag: inactive; B2AR arrestin: inactive; D3 antag: -55.4; TSHR antagonist: inactive

How did Cc1ccc(Cl)cc1-c1cc(C(=O)NCc2ccc(C(F)(F)F)cc2)[nH]n1 do in these assays?
D3 ag: inactive; D3 antag: -54

How did Cc1ccc2cccc(Oc3ncnc4scc(-c5ccccc5)c34)c2n1 do in these assays?
D3 ag: inactive; B2AR arrestin: inactive; D3 antag: inactive; TSHR antagonist: -84

Results for Cc1ccc(NC(=O)CN2C(=O)COc3ccc(S(=O)(=O)NC4CCCC4)cc32)cc1N(C)C ?
D3 ag: inactive

How did OC(COCc1ccccc1)CN1CCN(c2ccccc2F)CC1 (centres undefined) do in these assays?
D3 ag: 51.2; B2AR arrestin: inactive; D3 antag: inactive; TSHR antagonist: inactive

What do the screens show for `Cc1cc(NC(=O)CCCS(=O)(=O)c2nc(-c3cccs3)cc(C(F)(F)F)n2)no1`?
D3 ag: inactive; B2AR arrestin: inactive; D3 antag: -106.5; TSHR antagonist: inactive

How did O=C(NCc1ccc(Cl)cc1)C1CCN(c2ncnc3c2nc2n3CCCCC2)CC1 do in these assays?
D3 ag: inactive

What do the screens show for `COc1cccc(S(=O)(=O)N2C[C@H](O)COC[C@H]3O[C@@H](CC(=O)N4CCN(C)CC4)CC[C@@H]32)c1`?
D3 ag: inactive; D3 antag: inactive

Results for Cc1ccc(S(=O)(=O)N2CCOCC2)cc1NC(=O)CNCc1ccccc1Cl ?
D3 ag: 34.8; B2AR arrestin: inactive; D3 antag: inactive; TSHR antagonist: inactive

What do the screens show for `O=C(NCCCN1CCN(c2ccccc2F)CC1)C1CC(=O)N(C2CCCC2)C1` (centres undefined)?
D3 ag: 41; B2AR arrestin: inactive; D3 antag: -77; TSHR antagonist: inactive

How did COc1ccc(C(=O)C2CCCN(Cc3cnc(N4CCCC4)s3)C2)cc1OC (centres undefined) do in these assays?
D3 ag: inactive; B2AR arrestin: inconclusive; D3 antag: inactive; TSHR antagonist: inactive

What do the screens show for `CN(c1ccc(Cl)cc1)S(=O)(=O)c1nnc(NC(=O)c2ccco2)s1`?
D3 ag: inactive; B2AR arrestin: inactive; D3 antag: -72.1; TSHR antagonist: inactive

What do the screens show for `COc1cc2c(cc1O)CCN[C@]21CS[C@@H]2c3c(OC(C)=O)c(C)c4c(c3[C@H](COC1=O)N1[C@@H]2[C@H]2c3c(cc(C)c(OC)c3O)C[C@@H]([C@@H]1O)N2C)OCO4`?
D3 ag: inactive

How did CCOC(=O)C1CCCN(Cc2ccc(OC)cc2OC)C1 (centres undefined) do in these assays?
D3 ag: inactive; B2AR arrestin: inactive; D3 antag: -51.6; TSHR antagonist: inactive

What do the screens show for `Cc1ccc(C(=O)COC(=O)CCC(=O)Nc2ccc(Oc3cc(C)ccc3C(C)C)cc2)cc1`?
D3 ag: inactive

Results for CCC(C)(C)n1nnnc1C(c1ccc(C)cc1)N1CCN(Cc2ccc3c(c2)OCO3)CC1 (centres undefined) ?
D3 ag: inactive; B2AR arrestin: inactive; D3 antag: -69.7; TSHR antagonist: inactive

How did CCCn1nc([N+](=O)[O-])c(C(C#N)c2nc3ccccc3o2)c(Cl)c1=O (centres undefined) do in these assays?
D3 ag: inactive; B2AR arrestin: inactive; D3 antag: -61; TSHR antagonist: -76

What do the screens show for `COc1ccc(NC(=O)CN2CCN(c3ccccc3Cl)CC2)cc1`?
D3 ag: inactive; B2AR arrestin: inactive; D3 antag: -61.4; TSHR antagonist: inactive

How did CCCCOC(=O)Nc1nnc(/C=C/c2ccc(OC)cc2)s1 do in these assays?
D3 ag: inactive; B2AR arrestin: inactive; D3 antag: inactive; TSHR antagonist: inactive

What do the screens show for `COC(=O)C1=C[C@@H](C(=O)OC)C2C3=C(C(=O)C24CCCCC4)[C@H](C)n2c(=O)n(-c4ccccc4)c(=O)n2[C@@H]3C1` (some centres undefined)?
D3 ag: 35; D3 antag: inactive

Results for CCCCCC(=O)N1C[C@H](n2cc(-c3ccc(F)cc3)nn2)[C@@H](O)C[C@@H]1c1ccc(Cl)cc1 ?
D3 ag: inactive; D3 antag: inactive

What do the screens show for `O=C1OC2(c3ccccc31)c1cc(I)c(O)c(I)c1Oc1c2cc(I)c(O)c1I`?
D3 ag: inactive; B2AR arrestin: inactive; TSHR antagonist: -114

How did CCOC(=O)c1ccccc1NC(=O)Cn1c(=O)n(-c2ccc(CC)cc2)c(=O)c2c(C)c(C(=O)N(C)C)sc21 do in these assays?
D3 ag: inactive

How did CCOC(=O)C(C)Sc1ccc2nnc(-c3ccc(F)cc3)n2n1 (centres undefined) do in these assays?
D3 ag: 35.1; B2AR arrestin: inactive; D3 antag: inactive; TSHR antagonist: inactive

How did COc1ccccc1-c1noc(-c2ccc(N(C)Cc3ccccc3)c([N+](=O)[O-])c2)n1 do in these assays?
D3 ag: inactive

Results for CC1CCC(NC(=O)CN2CCC(n3nnc4cc(F)ccc43)CC2)CC1 (centres undefined) ?
D3 ag: inactive; B2AR arrestin: inactive; D3 antag: -67; TSHR antagonist: inactive
